These results are taken from PubChem BioAssay.

Several values for one entry are separate records, joined by “and”; a condition that tells them apart may be missing. Equal values may be shown once. Records with an inconclusive call do not appear. Activity calls are given as the source filed them. Rule as the data show it, unless noted: active = parasite load remaining mostly below about 12% (no sharp cut-off); inactive = mostly above about 10%.

Test [1] deals with ATP-dependent translocase ABCB1 (Homo sapiens) (UniProt P08183). Description: MDR1 (ABCB1) efflux transporter inhibition, cell-based (AID 377; in the data active = fluorescence slope change above about 50%). The note with it: MDR1-expressing cells, fluorescent substrate accumulation slope; stronger effect = higher value; concentration not given here.
Test [2] can be described thus: hESC survival regulators, cell-based (AID 493140; call rule not given here;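 also: cells exposed to compounds for four days before counting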). The following applies: human embryonic stem cell survival screen; stronger effect = higher value.
A short description of test [3]: liver-stage malaria parasite growth inhibition, primary screen, cell-based, HepG2, luciferase luminescence, HepG2 viability (AID 624349).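 Also: 100% = mean of DMSO negative control wells on the same plate.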 The following applies: P. berghei liver stage in HepG2, luciferase luminescence, concentration not given here; parasite load remaining: stronger effect = lower value; viability: measured here: HepG2 viability without parasites.
Test [4] in a line: stimulators of nuclear beta-catenin in C2C12, primary screen, imaging, WNT3A-conditioned medium, mouse C2C12, NPC library (AID 1117326; in the data active = nuclear beta-catenin stimulation mostly above about 4.2%, no sharp cut-off; inactive = mostly below about 10%). The following applies: stronger effect = higher value.
The nature of test [5]: stimulators of insulin release from INS-1E, primary screen, cell-based, 5 mM glucose, NPC library (AID 1117329;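 active = compound raises insulin release from rat beta cells at 5 mM glucose, no numeric limit stated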). The note with it: rat INS-1E insulin secretion, at 10 µM, stronger effect = higher value.
A short description of test [6]: growth inhibition of GSK3B-pretreated HCT116 cells – cell-based, CellTiter-Glo, 0.2 to 20 µM (AID 1117336;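 active = compounds lowering colon cancer cell viability after pretreatment blocking the GSK3B kinase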). The note with it: HCT116 viability after GSK3B inhibitor, at 20 µM, stronger effect = higher value. In general terms: In ATP-based viability assays light output follows the ATP content of the culture.
Test [7] can be described thus: inhibition of endothelial tube formation, primary screen, imaging, VEGF stimulated, CD31 staining, tube area, NPC library (AID 1117340;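 active = compound that reduces growth-factor-driven endothelial tube area in a mixed cell culture, no cutoff stated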). The note with it: VEGF-stimulated ADSC/ECFC co-culture, at 10 µM, stronger effect = higher value.
The nature of test [8]: glucagon-like peptide 1 release enhancers, primary assay, NCI-H716 cell line, NPC library (AID 1117341;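 active = compound raises GLP1 secretion from the human gut endocrine cells, with no numeric limit stated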). The note with it: NCI-H716 cells, at 10 µM, stronger effect = higher value.
Test [9] can be described thus: HCT116 colon cancer cell growth inhibition, primary screen, CellTiter-Glo luminescence, NPC library (AID 1117342;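 active = compounds that lower survival of HCT116 colon cancer cells in the luminescence readout, no numeric limit stated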). The following applies: at 20 µM (top of the series).
The nature of test [10]: CellTiter-Glo luminescent readout of SW480 viability loss, NPC library primary (AID 1117343;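 active = compounds that lower viability of the colon cancer cells in the luminescence readout, with no numeric limit stated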). The following applies: CellTiter-Glo luminescence; at 20 µM (top of the series) unless noted.
The nature of test [11]: decreased DLD-1 cellular survival, CellTiter-Glo luminescent readout, NPC compound collection, primary HTS (AID 1117346;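 active = compounds that lower survival of DLD-1 colon cancer cells in the luminescence readout, no cutoff given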). The following applies: DLD-1 viability, CellTiter-Glo luminescence; at 20 µM (top of the series).
A short description of test [12]: sensitizers of A549 cells to miR-34 induction, primary screen, imaging, A549 dox-inducible miR-34, nuclei and caspase counts (AID 1347080;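 active = compounds whose cell count with miR-34 switched on is under 0.7 times the count with it off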). The note with it: A549 miR-34 inducible, Hoechst nuclei count, 48 h.
A short description of test [13]: survival rescue of mitochondrial mutant cells in low glucose, primary screen, MELAS cybrids, Rieske KO mouse fibroblasts, CellTiter-Glo (AID 1508586;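 active = mean z-score across replicates of 1.96 or higher in either the MELAS or the Rieske mutant cell line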;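 also: z relative to plate mean and SD of compound and empty wells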).
The mark [14] stands for this setting: stronger effect = lower value, cell number ratio, induced over uninduced.
Setting [15] is: measured here: relative caspase fold change +Dox/-Dox.
[16] abbreviates: measured here: total cells with miR-34 induction, stronger effect = lower value.
Setting [17] is: measured here: total cells without miR-34 induction.
[18] abbreviates: MELAS cybrid survival, CellTiter-Glo 48 h, stronger effect = higher value.
The mark [19] stands for this setting: Rieske KO mouse fibroblast survival, CellTiter-Glo 72 h.

As a reminder, the viability is a read-out of living cells in per cent, often relative to untreated cells.

ATP-dependent translocase ABCB1 (Homo sapiens), sequence (P08183 whole entry, looked up): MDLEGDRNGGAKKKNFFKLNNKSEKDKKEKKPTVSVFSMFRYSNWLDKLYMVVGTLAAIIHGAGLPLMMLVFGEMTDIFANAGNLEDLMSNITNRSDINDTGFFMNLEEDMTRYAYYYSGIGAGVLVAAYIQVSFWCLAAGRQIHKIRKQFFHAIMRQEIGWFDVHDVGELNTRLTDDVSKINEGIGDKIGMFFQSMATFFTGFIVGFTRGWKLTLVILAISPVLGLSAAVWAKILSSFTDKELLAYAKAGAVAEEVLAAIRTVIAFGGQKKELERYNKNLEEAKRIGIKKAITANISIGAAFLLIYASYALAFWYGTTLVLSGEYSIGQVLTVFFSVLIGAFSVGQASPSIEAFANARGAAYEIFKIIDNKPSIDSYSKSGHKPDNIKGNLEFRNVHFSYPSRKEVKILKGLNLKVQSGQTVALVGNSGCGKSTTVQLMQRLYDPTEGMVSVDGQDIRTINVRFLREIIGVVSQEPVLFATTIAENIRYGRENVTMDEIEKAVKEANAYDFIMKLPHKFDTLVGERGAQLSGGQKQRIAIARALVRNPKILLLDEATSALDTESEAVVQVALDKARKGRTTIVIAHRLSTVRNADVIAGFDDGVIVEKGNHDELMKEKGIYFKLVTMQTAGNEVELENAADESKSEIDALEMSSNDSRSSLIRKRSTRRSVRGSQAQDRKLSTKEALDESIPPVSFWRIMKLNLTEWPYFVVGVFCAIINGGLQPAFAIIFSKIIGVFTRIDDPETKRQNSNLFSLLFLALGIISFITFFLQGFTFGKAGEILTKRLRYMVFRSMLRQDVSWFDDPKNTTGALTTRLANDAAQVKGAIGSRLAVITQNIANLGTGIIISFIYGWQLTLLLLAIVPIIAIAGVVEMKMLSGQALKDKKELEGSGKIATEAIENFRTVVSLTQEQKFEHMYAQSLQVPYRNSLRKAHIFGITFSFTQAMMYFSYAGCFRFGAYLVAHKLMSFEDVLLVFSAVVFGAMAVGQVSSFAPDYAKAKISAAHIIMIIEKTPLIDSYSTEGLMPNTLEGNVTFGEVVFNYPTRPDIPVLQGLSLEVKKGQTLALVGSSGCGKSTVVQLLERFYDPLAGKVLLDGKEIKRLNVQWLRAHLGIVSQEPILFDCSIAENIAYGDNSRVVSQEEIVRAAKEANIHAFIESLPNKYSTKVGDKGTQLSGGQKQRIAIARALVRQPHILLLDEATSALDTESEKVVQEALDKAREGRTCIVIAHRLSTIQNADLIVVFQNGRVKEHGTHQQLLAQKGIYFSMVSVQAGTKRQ

`CCc1cccc(CC)c1NC(=O)CN(CC(=O)O)CC(=O)O`: in test [1], the fluorescence slope change is -10% (inactive). Besides, in test [2], the survival is 10.9 (inactive). For the same compound, the parasite load remaining in test [3] was 77.8% (inactive) and 89.7% (inactive). Further, in [3], the viability was 111% and 80.2%. The nuclear beta-catenin stimulation in [4] (at 10 µM) is -0.2% (inactive); in test [4] (stimulation, at 2 µM), 0.2%. Further, the insulin secretion stimulation in [5] was -1.7% (inactive). Moreover, the viability decrease in [6] is -8.7% (inactive). For the same compound, in test [7], the tube area decrease was 7.4% (inactive). Also, the GLP1 secretion stimulation in [8] was -0.1% (inactive). Also, the inhibition of viability in test [9] was 12% (inactive). For the same compound, the viability decrease (inhibition) was 39.7% (inactive) in [10] and 1.77% (inactive) in test [11]. Besides, the figures for the fold change in test [12] (setting [14]) and in test [12] (setting [15]) were 0.877 (inactive) and 1.63, respectively. For the same compound, the results for the cell count in test [12] (setting [16]) and in test [12] (setting [17]) were 9160 and 10400, respectively. Further, the z-score in [13] (setting [18]) was 0.304 (inactive); in [13] (setting [19]), 0.0436.
Turning to `OC(CCCN1CCCCC1)(c1ccccc1)c1ccccc1`, the fluorescence slope change in test [1] was 71.6% (active). Besides, in test [2], the survival is 12.2 (inactive). Also, in test [3], the parasite load remaining is 29.2% (inactive) and 89.1% (inactive). Moreover, the viability in test [3] was 45.7% and 89.8%. Moreover, the nuclear beta-catenin stimulation in test [4] (at 10 µM) was -0.9% (inactive); in test [4] (stimulation, at 2 µM), -0.2%. In addition, the insulin secretion stimulation in test [5] was 22% (active). Further, the viability decrease in test [6] was -9.5% (inactive). Besides, the tube area decrease in test [7] is 3.9% (inactive). Moreover, the GLP1 secretion stimulation in [8] was -3.3% (inactive). Besides, in [9], the inhibition of viability was 6.1% (inactive). Further, the viability decrease (inhibition) in test [10] is 12% (inactive); in test [11], -3.8% (inactive). Further, the fold change in test [12] (setting [14]) is 0.908 (inactive) and 0.916 (inactive); in [12] (setting [15]), 1.32 and 0.648. Also, the cell count is 8770 and 8200 in [12] (setting [16]); 9660 and 8950 in [12] (setting [17]). Moreover, the z-score is -0.227 (inactive) and -0.211 (inactive) in test [13] (setting [18]); -0.167 and -0.027 in test [13] (setting [19]).
Take `COCC(=O)Nc1c(I)c(C(=O)NCC(O)CO)c(I)c(C(=O)N(C)CC(O)CO)c1I` (configuration not stated): in test [2], the survival is 1.33 (inactive). Besides, in [3], the parasite load remaining was 103% (inactive). For the same compound, in test [3], the viability was 104%. Further, the nuclear beta-catenin stimulation in test [4] (at 10 µM) was 3% (inactive); in [4] (stimulation, at 2 µM), 2.8%. In addition, in test [5], the insulin secretion stimulation was 3.5% (inactive). Besides, the viability decrease in test [6] was -12.6% (inactive). In addition, in test [7], the tube area decrease is -13.9% (inactive). Moreover, the GLP1 secretion stimulation in [8] was -1.2% (inactive). Further, in [9], the inhibition of viability was -4.47% (inactive). Moreover, the viability decrease (inhibition) in test [10] was -13% (inactive); in test [11], -7.9% (inactive). Besides, the fold change in [12] (setting [14]) is 0.856 (inactive); in [12] (setting [15]), 1.69. In addition, the values for the cell count in test [12] (setting [16]) and in test [12] (setting [17]) were 8610 and 10100, respectively. For the same compound, the values for the z-score in test [13] (setting [18]) and in test [13] (setting [19]) were -0.386 (inactive) and -1.03, respectively.
Regarding `C[N+]1(C)CCC(=C(c2ccccc2)c2ccccc2)CC1`, the survival in [2] is 14.4 (inactive). The parasite load remaining in test [3] is 49.5% (inactive) and 80.3% (inactive). For the same compound, the viability in test [3] is 48.7% and 94.9%. For the same compound, the nuclear beta-catenin stimulation was 1.1% (inactive) in test [4] (at 10 µM) and -1.3% in [4] (stimulation, at 2 µM). For the same compound, the insulin secretion stimulation in [5] is 3.5% (inactive). For the same compound, the viability decrease in [6] is -7.5% (inactive). For the same compound, the tube area decrease in test [7] was 23.2% (inactive). For the same compound, in test [8], the GLP1 secretion stimulation is 0% (inactive). The inhibition of viability in [9] is 7.97% (inactive). Moreover, the viability decrease (inhibition) is 40.8% (inactive) in test [10] and -3.1% (inactive) in test [11]. For the same compound, the fold change in [12] (setting [14]) is 0.907 (inactive) and 1.1 (inactive); in [12] (setting [15]), 0.619 and 0.415. Also, the cell count was 8340 and 8800 in test [12] (setting [16]); 9190 and 7990 in test [12] (setting [17]). The z-score in test [13] (setting [18]) is -0.294 (inactive) and -0.951 (inactive); in test [13] (setting [19]), -0.199 and -0.0737.
Take `C[C@]12CC[C@H]3[C@@H](CCC4=CC(=O)CC[C@@]43C)[C@@H]1CC[C@@H]2C(=O)CO`: the survival in test [2] is 2.75 (inactive). Besides, the parasite load remaining in [3] was 95.4% (inactive). The viability in [3] is 96.9%. The nuclear beta-catenin stimulation in [4] (at 10 µM) was 3.8% (inactive); in [4] (stimulation, at 2 µM), 5.6%. In addition, the insulin secretion stimulation in test [5] was 0.8% (inactive). Also, the viability decrease in test [6] was -35.8% (inactive). Also, the tube area decrease in test [7] was 34.3% (inactive). The GLP1 secretion stimulation in test [8] was 2.7% (inactive). Moreover, the inhibition of viability in test [9] was 27.8% (inactive). For the same compound, the viability decrease (inhibition) in test [10] was 23.6% (inactive); in test [11], 8.8% (inactive). The fold change in [12] (setting [14]) is 0.793 (inactive); in test [12] (setting [15]), 1.3. The results for the cell count in [12] (setting [16]) and in test [12] (setting [17]) were 7560 and 9530, respectively. In addition, the z-score is -0.237 (inactive) in test [13] (setting [18]) and 0.173 in [13] (setting [19]).
